# PD-1 reversal: reversal of PD-1 mediated T-cell inhibition. primary human CD4 T cells, PD-L1 beads, CellTiter-Glo 96 h. 29,000 tested, under 10 active. activation, % (concentration not given with the values); call rule not given here;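 also: 0% = median vehicle wells and 100% = positive control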
# STK33 kin inh: human STK33 kinase inhibition | Q9BYT3 | ADP-Glo luminescence, MBP substrate | inhibition, % at 12.5 µM | 0.44% of 27,000 active | AID 2322; in the data active = inhibition above about 20%; inconclusive = no clear call, values can overlap the other calls
# Target sequence (Q9BYT3 whole entry, looked up): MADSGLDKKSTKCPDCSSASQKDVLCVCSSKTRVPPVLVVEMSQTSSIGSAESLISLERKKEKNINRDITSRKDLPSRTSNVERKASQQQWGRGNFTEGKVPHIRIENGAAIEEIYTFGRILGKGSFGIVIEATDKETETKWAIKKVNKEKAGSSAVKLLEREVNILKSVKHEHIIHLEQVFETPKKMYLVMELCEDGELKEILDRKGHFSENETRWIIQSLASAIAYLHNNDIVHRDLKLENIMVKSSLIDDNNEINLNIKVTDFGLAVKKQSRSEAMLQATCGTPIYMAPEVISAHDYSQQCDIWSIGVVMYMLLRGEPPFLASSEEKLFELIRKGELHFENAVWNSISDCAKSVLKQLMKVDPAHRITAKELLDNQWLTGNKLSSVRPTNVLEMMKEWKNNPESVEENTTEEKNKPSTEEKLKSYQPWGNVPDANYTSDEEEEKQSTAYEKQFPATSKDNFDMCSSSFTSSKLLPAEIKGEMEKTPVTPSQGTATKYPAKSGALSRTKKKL
# NOMO-1 viab: STK33 inhibitor candidate reducing NOMO-1 cell viability | AID 2330 | 7.5% of 37,000 active | inhibition, % (concentration not given with the values) | NOMO-1 AML viability, CellTiter-Glo luminescence, 72 h; in the data active = inhibition above about 80%; inconclusive = no clear call, values can overlap the other calls
# Active calls of the source: *; ? = inconclusive; . = no result given. The full list was thinned out, with hits kept by preference.
SMILES,PD-1 reversal,STK33 kin inh,NOMO-1 viab
C/C=C(\C(C)=N\O)c1ccccc1,1,.,-10
CC(C)(C)c1ccc(C(=O)N2CCN(c3ccc([N+](=O)[O-])c(NCc4cccnc4)c3)CC2)cc1,-4,-1,111*
C[C@H]1CN([C@@H](C)CO)C(=O)Cc2cc(NC(=O)NC3CCCCC3)ccc2O[C@@H]1CN(C)Cc1ccc(Cl)c(Cl)c1,0,4,105*
Cc1ccc(S(=O)(=O)NC(Cc2c[nH]c3ccccc23)C(=O)O)cc1 (stereo not drawn),.,-2,-9
C[C@@H]1CN([C@H](C)CO)C(=O)c2cc(NS(=O)(=O)c3cccs3)ccc2O[C@@H]1CN(C)Cc1ccc(C(=O)Nc2ccccc2N)cc1,-2,.,110*
CCc1cccc(C(C)C)c1NS(=O)(=O)c1ccc(C)cc1,-1,.,43
NS(=O)(=O)c1ccc(N=Cc2c(O)[nH]c3ccccc23)cc1,2,94*,26
COc1cccc(/C=C/c2cc(C(F)(F)F)[nH]c(=O)n2)c1OCC(=O)O,0,4,-11
C[C@@H]1CN([C@H](C)CO)C(=O)c2cccc(NS(=O)(=O)c3ccccc3)c2O[C@H]1CN(C)Cc1ccc(C(=O)Nc2ccccc2N)cc1,1,.,58
COc1ccc(OC)c(NC(=O)CN(c2ccc(Br)c(C)c2)S(C)(=O)=O)c1,-2,-3,31
NC(=O)COc1ccc(C=C2C(=O)c3ccccc3C2=O)cc1,-4,.,35
COc1ccc(NC(=O)Nc2cccc3c2O[C@@H](CN(C)Cc2ccc(C(F)(F)F)cc2)[C@@H](C)CN([C@H](C)CO)C3=O)cc1,-3,.,45
C[C@H]1CN([C@@H](C)CO)C(=O)c2cc(NC(=O)Nc3ccccc3)ccc2O[C@@H]1CN(C)Cc1ccc(Oc2ccccc2)cc1,2,.,97*
COc1cccc(C(=O)NC(c2ccc(C)cc2)c2cc(Cl)c3cccnc3c2O)c1 (stereo not drawn),-14,-3,121*
O=S(=O)(N[C@@H]1CCCN(Cc2cccc(OCCO)c2)C1)c1ccccc1,.,-10,.
COc1ccccc1N(CC(=O)Nc1c(C)cc(C)cc1C)S(C)(=O)=O,4,-4,9
Cc1noc(C)c1S(=O)(=O)Nc1ccc2c(c1)CC(=O)N([C@@H](C)CO)C[C@H](C)[C@H](CN(C)Cc1ccc(Cl)c(Cl)c1)O2,-4,4,?
CN(CCO)C(=O)c1ccc2c(c1)C(=O)c1ccccc1-2,0,.,1
C[C@@H]1CN([C@H](C)CO)C(=O)c2cccc(NC(=O)Nc3cccc4ccccc34)c2O[C@H]1CN(C)C(=O)NC1CCCCC1,-4,3,?
CC1(C)CC(=O)C=C(Sc2nc3ccccc3o2)C1,-37,-1,120*
C[C@H]1C(=O)N2c3ccccc3[C@@]3(O)C[C@@H]4C(=O)N[C@@](C)(c5nc6ccccc6c(=O)n54)N1[C@@H]23,0,2,21
Cc1ccc(-n2nc3ccc(NC(=O)COc4cccc(C)c4)cc3n2)cc1,-4,-2,30
Cc1noc(C)c1S(=O)(=O)Nc1ccc2c(c1)C(=O)N([C@H](C)CO)C[C@H](C)[C@H](CN(C)C(=O)Nc1ccc(C(F)(F)F)cc1)OCCCC[C@@H](C)O2,-5,3,?
CCc1ccccc1OCC(=O)Nc1ccc(C)cc1[N+](=O)[O-],0,0,-5
COc1cc(=O)oc(C(C)C(C)O)c1CO (stereo not drawn),0,-3,-5
SMILES,PD-1 reversal,STK33 kin inh,NOMO-1 viab
CC(=O)Nc1ccc2oc3ccccc3c2c1,0,.,4
Cc1ccc(S(=O)(=O)N(CC(=O)O)c2cc(Cl)ccc2C)cc1,0,-5,-8
C[C@H](CO)N1C[C@H](C)[C@@H](CN(C)Cc2ccccc2)Oc2c(NC(=O)Nc3ccc(F)cc3)cccc2C1=O,-5,.,98*
O=C(c1ccccc1NS(=O)(=O)c1ccccc1[N+](=O)[O-])N1CCOCC1,0,3,-18
COc1c(C=O)c(O)cc2c1C(=O)c1ccccc1C2=O,-2,85*,96*
CC(Oc1ccccc1)C(=O)Nc1cccc(-c2nnc(-c3ccccc3)o2)c1 (stereo not drawn),2,4,26
COc1ccc(S(=O)(=O)Nc2cccc3c2O[C@H](CN(C)Cc2ccc(Cl)c(Cl)c2)[C@H](C)CN([C@@H](C)CO)C3=O)cc1,-2,.,31
COc1ccc(NC(=O)Nc2ccc3c(c2)CC(=O)N([C@H](C)CO)C[C@@H](C)[C@@H](CN(C)Cc2ccc(Oc4ccccc4)cc2)O3)cc1,-5,5,?
C[C@@H]1CN([C@H](C)CO)C(=O)Cc2cc(NC(=O)NC3CCCCC3)ccc2O[C@@H]1CN(C)Cc1ccc(Oc2ccccc2)cc1,-3,2,111*
C[C@H]1CN([C@@H](C)CO)C(=O)c2cc(NC(=O)Nc3ccc(C(F)(F)F)cc3)ccc2O[C@@H]1CN(C)S(=O)(=O)c1ccc(Cl)cc1,-1,.,121*
C[C@H]1CN([C@@H](C)CO)C(=O)c2cccc(NC(=O)Nc3ccc(F)cc3)c2O[C@H]1CN(C)Cc1ccc(Cl)c(Cl)c1,-1,.,41
C[C@H](CO)N1C[C@H](C)[C@@H](CN(C)Cc2ccc3c(c2)OCO3)Oc2ccc(NC(=O)Nc3ccc(C(F)(F)F)cc3)cc2C1=O,0,.,11
O[C@H]1[C@H]2c3cc4c(cc3CN3CCC(=C[C@@H]1O)[C@H]23)OCO4,-6,2,142*
Cn1c(SCC(=O)Nc2ccccc2-c2ccccc2)nnc1-c1ccccn1,0,5,6
CN(C)CCCC[C@@H]1NC(=O)[C@@H]2C[C@H](C(=O)O)[C@H](c3cccc(OCCO)c3)N2C1=O,.,0,.
COc1ccc(OC)c(S(=O)(=O)Nc2ccc(O)c(Sc3nc4ccccc4s3)c2)c1,.,2,11
O=C(CN1CC(=O)Oc2ccccc21)Nc1ccc(O)cc1,-4,.,111*
Cc1nc(-c2ccncc2)nc(NCCNc2cc(C(F)(F)F)ccn2)c1Cl,0,.,9
C[C@H]1CN([C@@H](C)CO)C(=O)c2cccc(NC(=O)Nc3ccc4c(c3)OCO4)c2O[C@H]1CN(C)Cc1ccccc1,2,.,65
O=C(CC(=O)c1ccc(O)cc1)OC[C@H]1O[C@@H](Oc2ccc(O)cc2)[C@H](OC(=O)c2ccc(O)cc2)[C@@H](O)[C@@H]1O,.,1,.
CC(=O)c1ccc(NC(=O)CSc2nc(-c3ccccc3)cc(=O)[nH]2)cc1,.,1,-11
CC(C)c1ccc(OCC(=O)Nc2ccc(Br)cc2C(=O)O)cc1,4,-5,-13
Cc1ccc(NC(=O)CSc2nc(C)cc(-c3ccc(Cl)cc3)n2)cc1,-1,-4,-6
C[C@H](CO)N1C[C@H](C)[C@H](CN(C)C(=O)Nc2ccc(F)cc2)Oc2c(NC(=O)Nc3ccc(C(F)(F)F)cc3)cccc2C1=O,1,.,103*
C=C(C(=O)O[C@H]1C[C@]2(C)C(C(C=O)CC[C@H]2O)[C@H]2OC(=O)C(=C)[C@H]12)C(O)CO (stereo partly drawn),-12,1,104*
CCN(CC)c1ccc2cc(C(=O)Nc3ccccc3)c(=N)oc2c1,1,.,15
COc1ccc(C2CC(C(F)(F)F)n3ncc(C(=O)Nc4sc5c(c4C#N)CCC(C)C5)c3N2)cc1OC (stereo not drawn),0,-1,50

# Screens deposited in PubChem BioAssay by Broad Institute.
